Assay outcomes as filed in PubChem.
Hits are enriched below; roughly 3.8% of the tested compounds scored in any of these assays.
Nrf2 block – inhibitors of Nrf2 signaling. A549 ARE-Fluc reporter, luciferase luminescence, 18-24 h. AID 504444. Potency, µM (titrated, usually from 46 µM), for inactives: top-dose activity change, negative = inhibition, actives largely listed as inhibitors. 2.1% of 360,000 active; further: on the % scale 0 is the no-effect control and ±100 the full control effect; nearly all actives have a fitted effect of over 60% in size
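Quantitative HTS in A549 cells stably bearing an antioxidant response element-firefly luciferase construct. Inhibition of Nrf2-driven transcription was scored by luminescence after 18-24 h of compound exposure at 37 °C.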
HepG2 viability – kills HepG2 cells in TGF-b inhibitor counter-screen; Potency, µM (highest dose often 46.1 µM), for inactives: at the top dose activity change, negative = cytotoxicity, hits mostly cytotoxic; HepG2 CAGA-GFP viability, ATP luminescence, 18 h; 0.76% of 410,000 active
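CellTiter-Glo luminescence gave cytotoxicity after 18 hours at 37 degrees C. The cells were HepG2 CAGA-GFP in 1% FBS DMEM, stimulated with 500 pg/mL TGF-beta after compound addition. %Activity was normalised to no-cell wells (complete cell-killing) and DMSO (no toxicity), and curves were fitted and classified.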
ATXN viability – cell viability loss in ATXN counter-screen; S2 cells (HEK-293 line with an ATXN2-luciferase reporter) viability, CellTiter-Fluor protease fluorescence, 24 h; Potency, µM (doses to about 56.7 µM), hits mostly cytotoxic; 0.49% of 400,000 active; AID 651635; further: nearly all actives have a fitted effect of over 40% in size
TGFb SMAD3 inh – blocks TGF-b signaling; AID 588855; Potency, µM (top dose mostly 46.1 µM), without a hit: at the highest dose activity, negative = inhibition, most hits filed as inhibitors; 1.2% of 410,000 active; HepG2 CAGA-GFP TGF-b/SMAD3 reporter, GFP fluorescence, 18 h; TGF-beta stimulated, 500 pg/mL final; further: on the % scale 0 is the no-effect control and ±100 the full control effect; nearly all actives have a fitted effect of over 65% in size
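First, reporter cells (HEPG2 CAGA-GFP) rested 2 h at 37 degrees C. Next, compounds were pinned in and TGF-beta added to 500 pg/mL final. After 18 h, GFP was imaged per cell and summed per well.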
ATXN2 expr inh – ATXN2 expression inhibition; HEK-293 ATXN2-luciferase reporter, luminescence, 24 h; Potency, µM (doses to about 57 µM), without a hit: top-dose activity change, negative = inhibition, hits mostly inhibitors; 0.72% of 360,000 active; further: on the % scale 0 is the no-effect control and ±100 the full control effect; nearly all actives have a fitted effect of over 55% in size
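qHTS (up to 57 uM final) was run with 24 h compound exposure of reporter cells at 37 °C. Each well was multiplexed: SteadyGlo luminescence measured ATXN2-luciferase expression after a fluorogenic Gly-Phe-AFC viability readout (25 uM final).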
A549 viability – counter-screen for Nrf2 inhibitors: cytotoxicity in A549 cells. Potency, µM (series often up to 46 µM), for the others: at the top dose activity change, negative = cytotoxicity, usual class: inhibitors. A549 ARE-Fluc cells, CellTiter-Fluor viability, 18-24 h. 0.16% of 390,000 active; further: on the % scale 0 is the no-effect control and ±100 the full control effect
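A549 ARE_Fluc cells in 5% FBS OPTI-MEM were exposed to compounds in concentration-response for 18-24 h at 37 deg C. Viability was read by CellTiter-Fluor fluorescence (Ex 405/Em 525) after 30 min, before the luciferase read.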
Numbers without * were called inactive; i = inactive; u = inconclusive; x = no result given. The call rests on the fitted dose curve; in most records, active means well fitted curve in the direction sought with a large enough effect; inconclusive means small, poorly fitted or top-dose-only effect, or another doubt; inactive means no such curve, though single readings can be large; an effect the other way counts as inactive or inconclusive. Potency means the concentration at half of the fitted maximal effect.

SMILES	Nrf2 block	HepG2 viability	ATXN viability	TGFb SMAD3 inh	ATXN2 expr inh	A549 viability
Cn1cc(/C=C/c2ccnc3ccccc23)c2ccccc21	x	-59.0%	x	u	x	x
O=C(c1c(F)cccc1F)N(Cc1ccccn1)C1CC1	5.9%	0.4%	i	12.6µM*	-17.8%	6.3%
CN1CCN(c2ccc(Nc3ccnc4cc(Cl)ccc34)cc2)CC1	u	-31.1%	u	-33.2%	3.55µM*	6.51µM*
Nc1[nH]c(=O)nc(Nc2ccccc2)c1N=O	-13.5%	-33.7%	i	-3.4%	-9.4%	-10.0%
Cn1c(-c2ccccc2)c(CCO)c2ccccc21	5.8%	-37.1%	i	-8.4%	-1.3%	5.8%
Nc1ncnn1Cc1ccccc1	x	-2.0%	i	-0.7%	x	x
O=C(Nc1nnc(-c2ccc3c(c2)CCCC3)o1)c1ccc(Cl)cc1Cl	u	-3.8%	39.8µM*	u	u	-12.5%
O=C(C1CCCN(S(=O)(=O)c2cccc3nsnc23)C1)N1CCN(c2ccccc2Cl)CC1 (stereo not given)	u	-36.3%	i	14.1µM*	-21.2%	-2.1%
CC(C)n1c(NCCc2ccccc2)nc2c1c(=O)n(C)c(=O)n2C	13µM*	3.0%	i	-7.0%	-21.4%	-4.6%
CCOc1ccc(-c2cccc(NS(=O)(=O)c3c(C)cc(C)cc3C)c2)nn1	x	-36.7%	u	20µM*	u	-1.6%
Cc1nc2cccnc2n1-c1cccc(C(=O)NCc2ccc(OC(C)C)cc2)c1	u	-20.0%	x	0.0%	x	10.0%
CCc1ccc(NS(=O)(=O)c2ccc(-c3cc(C)no3)cc2)cc1	u	11.2µM*	x	u	x	3.7%
CCn1c(SCC(=O)Nc2oc(C)c3c(C)n[nH]c(=O)c23)nnc1-c1ccco1	x	-8.8%	i	11.5%	x	x
Cn1c(=O)c2c(ncn2Cc2ccccc2)n(C)c1=O	-14.9%	3.3%	i	4.4%	3.4%	-2.8%
O=C(Nc1ccc(NS(=O)(=O)c2ccccc2)cc1)c1ccccc1Cl	-16.9%	3.4%	i	6.9%	2.0%	-2.5%
COc1ccc(Cn2c(-c3ccc(C)cc3)c[n+]3ccccc23)cc1	0.731µM*	-28.1%	u	u	16.8µM*	-16.1%
Cc1ccc(Cl)cc1N1CCN(C(=O)CSc2cc(=O)n(C)c3ccccc23)CC1	16.4µM*	-32.4%	i	-29.0%	u	-9.8%
COc1ccc(-c2nn(-c3ccccc3)cc2C(=O)NC(=S)NNC(=O)c2ccncc2)cc1	20.6µM*	-30.3%	i	u	u	-14.5%
CCCCN(C=O)c1c(CC)nc2ccc(C(=O)Nc3cc(-c4ccccc4)ccc3OC)cn12	x	-10.8%	i	7.08µM*	u	x
Cn1c(=O)c([N+](=O)[O-])c(-n2cnc3ccccc32)c2ccccc21	u	-45.1%	u	12.6µM*	u	-2.0%
N=c1ccn(CC(=O)c2ccc(-c3ccccc3)cc2)cc1	7.31µM*	-26.2%	i	u	2.99µM*	u
COc1ccc(-c2nc(SCC(=O)Nc3ccccc3)c(-c3ccc(F)cc3)[nH]2)cc1OC	14.6µM*	-24.0%	i	u	-21.7%	u
COc1ccc(NC(=O)c2ccc(-n3cncn3)c([N+](=O)[O-])c2)cc1OC	0.6%	-3.1%	i	-4.5%	4.3%	1.7%
COc1ccc(NC(=O)CSc2nc(-c3ccc(F)cc3)[nH]c2-c2ccc(C)cc2)cc1OC	u	-19.2%	u	u	u	u
